# Source: PubChem BioAssay (NCATS)
# “And” between values parts separate entries of the source, which are not always exact repeats. Equal entries are not always repeated. Records with an inconclusive call do not appear. The source made the active and inactive calls. The call rests on the fitted dose curve; in most records, active means well fitted curve in the direction sought with a large enough effect; inconclusive means small, poorly fitted or top-dose-only effect, or another doubt; inactive means no such curve, though single readings can be large; an effect the other way counts as inactive or inconclusive.
# Experiments:
# [1] = Confirmatory screen GU Rhodamine qHTS for Zika virus inhibitors qHTS (AID 1347157); further: nearly all actives have a fitted effect of over 70% in size; further: potency means the concentration at half of the fitted maximal effect
# Procedure, shortened: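 In dose–response format, inhibition of unlinked protease (25 nM) was measured with 1.5 microM bis-peptide Rhodamine110 substrate. Aprotinin served as the intraplate control.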
# [2] = tested on: Zika virus NS2B-NS3 protease (unlinked complex); assay: Primary screen GU Rhodamine qHTS for Zika virus inhibitors: Unlinked NS2B-NS3 protease assay (AID 1347159); further: nearly all actives have a fitted effect of over 60% in size; further: potency means the concentration at half of the fitted maximal effect
# Procedure, shortened: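 Enzyme 25 nM in Tris-HCl pH 8.0 + 0.01% Tween 20; compounds up to 114 microM, 15 min RT dark; + Rhod110 substrate 1.5 microM; read t0 and 15 min; delta fluorescence → % inhibition → 4-parameter Hill fit.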
# [3] = tested on: Zika virus NS2B-NS3 protease (linked construct); assay: Primary screen NINDS Rhodamine qHTS for Zika virus inhibitors (AID 1347160); further: nearly all actives have a fitted effect of over 55% in size; further: potency means the concentration at half of the fitted maximal effect
# Procedure, shortened: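 Enzyme (25 nM, linked NS2B-NS3) was preincubated 15 min with compound in 10 mM Tris-HCl pH 8.0, 0.01% Tween 20. Rhodamine110 substrate (1.5 microM) was then added and fluorescence read at start and after 15 min.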
# [4] = Confirmatory screen NINDS Rhodamine qHTS for Zika virus inhibitors (AID 1347161); further: nearly all actives have a fitted effect of over 60% in size; further: potency means the concentration at half of the fitted maximal effect
# Procedure, shortened: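 Purified linked NS2B-NS3 protease (NS2B hydrophilic domain joined to NS3 protease by flexible linker), 25 nM in 10 mM Tris-HCl pH 8.0, 0.01% Tween 20. Compounds titrated, 15 min preincubation at room temperature; 1.5 microM Rhodamine110 substrate, FITC fluorescence change over 15 min.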
# [5] = ZIKV-mCherry secondary qHTS for Zika virus inhibitors (AID 1347158); further: top concentration of the series differs between compounds
# Procedure, shortened: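 This orthogonal imaging screen measured ZIKV-mCherry infection of Vero cells exposed to compound, MOI 1, 48-72 h. Percent infection came from segmented nuclei scored mCherry-positive above 3 SD of negative controls.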
# [6] = tested on: Zika virus NS2B-NS3 protease (linked); assay: 384 well plate NINDS AMC confirmatory qHTS for Zika virus inhibitors (AID 1347163); further: nearly all actives have a fitted effect of over 50% in size; further: potency means the concentration at half of the fitted maximal effect
# Procedure, shortened: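 Enzyme (5, 30 or 60 nM final) first met test compounds for ~15 min. The AMC-tagged peptide Ac-VKTGKR-AMC followed at 30 microM. Fluorescence was then recorded at 25 min and scaled against no-enzyme and no-inhibitor wells.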
# [7] = Vero cells viability qHTS for Zika virus inhibitors (AID 1347167)
# Procedure, shortened: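 Luminescent ATP readout (CellTiter Glo) after 30 min at 37 degrees C gives viability; cells in DMEM + 4% FBS were treated 24 to 48 hours with compound, following overnight attachment.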
# [8] = tested on: Zika virus NS2B-NS3 protease (linked construct); assay: 384 well plate NINDS Rhodamine confirmatory qHTS for Zika virus inhibitors (AID 1347164);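 further: fluorescence from protease cleavage of Ac-LKRR-rhodamine 110 substrate; nearly all actives have a fitted effect of over 65% in size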; further: potency means the concentration at half of the fitted maximal effect
# Procedure, shortened: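 Fluorescence read at ex 485 nm/em 538 nm, 25 min after adding 10 microM Ac-LKRR-Rd substrate at room temperature in the dark; signal normalized to no-enzyme and no-inhibitor controls. Enzyme final 5, 30 or 60 nM; compounds, ~15 min preincubation.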
# [9] = tested on: Zika virus NS2B-NS3 protease; assay: Primary screen GU AMC qHTS for Zika virus inhibitors (AID 1347154); further: potency means the concentration at half of the fitted maximal effect; nearly all actives have a fitted effect of over 70% in size
# Procedure, shortened: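 Fluorogenic AMC-substrate cleavage by noncovalent NS2B-NS3 protease complex (25 nM, pH 8.0 Tris buffer with Tween 20) followed for 15 minutes at room temperature (~20% conversion). Percent inhibition from ex340/em450 signal change, fitted by 4-parameter Hill equation.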
smiles,measurement,setting,value
CC(C)C[C@H](CO)Nc1nc(S[C@@H](C)c2ccccc2)nc2nc(N)sc12,Potency,[1],55.5 µM (active)
same,Potency,[2],inactive
C[C@H]1CO[C@@H]2Cn3cc(C(=O)NCc4ccc(F)cc4F)c(=O)c(O)c3C(=O)N12,Potency,[1],inactive
same,Potency,[2],35.5 µM (active)
same,Potency,[3],inactive
same,Potency,[4],inactive
Oc1cccc(-c2c3nc(c(-c4cccc(O)c4)c4ccc([nH]4)c(-c4cccc(O)c4)c4nc(c(-c5cccc(O)c5)c5ccc2[nH]5)CC4)C=C3)c1,Potency,[1],22.4 µM (active)
same,Potency,[5],inactive
same,Potency,[4],20 µM (active)
same,Potency,[6],3.16 µM (active)
CCC(C)/C=C(C)/C=C/C1=CC2=CC(=O)C3(C)OC(C)(O)C(C(=O)OC)C3C2=CO1 (stereo unspecified),Potency,[1],19.2 µM (active)
same,Potency,[3],inactive
same,Potency,[4],21.5 µM (active)
O=C(O)c1ccc(S(=O)(=O)N(Cc2ccc(OC(F)(F)F)cc2)c2ncc(C(F)(F)F)cc2Cl)cc1,Potency,[1],3.93 µM (active)
same,Potency,[2],4.47 µM (active)
same,Potency,[3],4.47 µM (active)
same,Potency,[4],3.93 µM (active)
same,Potency,[6],2.51 µM (active)
same,outcome,[7],inactive
Cc1c(OCc2cccc(-c3ccc(C(=O)O)cc3)c2)cc2c(c1C)C(=O)C(C1CCCC1)C2 (stereo unspecified),Potency,[2],1.78 µM (active)
O=S(=O)(Nc1cc(Cl)c(Oc2cnc3ccccc3c2)c(Cl)c1)c1ccc(Cl)cc1Cl,Potency,[1],1.75 µM (active)
same,Potency,[2],1.78 µM (active)
same,Potency,[3],3.98 µM (active)
same,Potency,[4],2.21 µM (active)
same,Potency,[8],2.51 µM (active)
COc1ccc2nccc(C(=O)CC[C@@H]3CCN(CC#Cc4cc(F)cc(F)c4F)C[C@@H]3C(=O)O)c2c1,Potency,[1],39.3 µM (active)
same,Potency,[3],inactive
same,Potency,[4],44.1 µM (active)
C=C1/C(=C/C=C2\CCC[C@]3(C)[C@@H]([C@H](C)/C=C/[C@@H](C)C(C)C)CC[C@@H]23)C[C@@H](O)C[C@@H]1O,Potency,[1],49.4 µM (active)
same,Potency,[2],31.6 µM (active)
same,Potency,[3],inactive
same,Potency,[4],49.4 µM (active)
CC(C)C[C@H](C(=O)O)c1cc(-c2ccc(C(F)(F)F)cc2)cc(-c2ccc(C(F)(F)F)cc2)c1,Potency,[1],3.12 µM (active)
same,Potency,[3],3.55 µM (active)
same,Potency,[4],3.5 µM (active)
same,Potency,[8],inactive
O=C(Nc1cc(C(F)(F)F)cc(C(F)(F)F)c1)c1cnc(Cl)nc1C(F)(F)F,Potency,[1],24.8 µM (active)
same,Potency,[2],15.8 µM (active)
same,Potency,[3],inactive
same,Potency,[4],44.1 µM (active)
COc1cc2ncc(-c3ccccc3)nc2cc1OC,Potency,[9],6.31 µM (active) and 2.38 µM (active)
same,Potency,[2],inactive
same,Potency,[3],inactive
CCCCCc1ccc(/C=C/C(=O)Nc2cc(Cl)ccc2C(=O)O)cc1,Potency,[1],1.75 µM (active)
same,Potency,[3],2 µM (active)
same,Potency,[4],1.75 µM (active)
same,Potency,[8],22.4 µM (active)
O=C(Nc1ccc(-c2ccc(Cl)c(Cl)c2)cc1)C1=C(O)c2ccccc2S(=O)(=O)N1,Potency,[1],2.48 µM (active)
same,Potency,[2],2.82 µM (active)
same,Potency,[3],3.98 µM (active)
same,Potency,[4],2.48 µM (active)
same,Potency,[6],inactive
same,Potency,[8],44.7 µM (active)
same,outcome,[7],inactive
O=C(O)c1cccc(-c2ccc(-c3cn(C(=O)N4CCCCC4Cc4ccccc4)nn3)cc2)c1 (stereo unspecified),Potency,[1],4.41 µM (active)
same,Potency,[2],3.98 µM (active)
same,Potency,[3],3.98 µM (active)
same,Potency,[4],3.5 µM (active)
same,Potency,[6],inactive
same,Potency,[8],inactive
same,outcome,[7],inactive
CC(=O)O[C@H]1[C@H](O)C[C@@]2(C)C(CC[C@]3(C)C2CC=C2C4CC(C)(C)CC[C@]4(C(=O)O)CC[C@]23C)C1(C)C (stereo partly specified),Potency,[2],7.94 µM (active)
Cc1noc(-c2ccc(-c3ccc(CC(=O)O)cc3)cc2)c1NC(=O)O[C@H](C)c1ccccc1Cl,Potency,[1],5.55 µM (active)
same,Potency,[2],3.16 µM (active)
same,Potency,[3],4.47 µM (active)
same,Potency,[4],4.94 µM (active)
same,Potency,[6],20 µM (active)
same,Potency,[8],7.94 µM (active)
CCCCc1ccc(NS(=O)(=O)c2ccc(F)cc2)cc1,Potency,[2],50.1 µM (active)
COc1ccc(-c2ccccc2)cc1NS(=O)(=O)c1cc(Cl)cc(Cl)c1O,Potency,[1],1.21 µM (active)
same,Potency,[2],1.41 µM (active)
same,Potency,[3],1.58 µM (active)
same,Potency,[4],1.71 µM (active)
same,Potency,[6],4.47 µM (active)
same,Potency,[8],4.47 µM (active)
same,outcome,[7],inactive
O=C(O)c1ccc(N2C(=O)/C(=C/c3ccc(-c4ccc([N+](=O)[O-])cc4)o3)C=C2c2ccccc2)cc1,Potency,[1],1.56 µM (active)
same,Potency,[5],inactive
same,Potency,[3],1.78 µM (active)
same,Potency,[4],1.75 µM (active)
same,Potency,[6],22.4 µM (active)
same,Potency,[8],inactive
same,outcome,[7],inactive
Cc1cc(OCCCS(C)(=O)=O)cc(C)c1-c1cccc(COc2ccc3c(c2)OCC3CC(=O)O)c1 (stereo unspecified),Potency,[1],8.79 µM (active)
same,Potency,[3],inactive
same,Potency,[4],7.84 µM (active)
